Laboratory results reported in PubChem BioAssay AID588778 (Southern Research Institute, 2011).
The campaign covered roughly 10,000 compounds. Fewer than 10 were called active. No rule for the calls is given here. Only a sample is shown.

Assay: Vibrio cholerae motility inhibitors, OD read-out (AID 588778)
Details: stronger effect = higher value
[1] = measured here: bacterial viability at 10 ug/mL

## O=C(Nc1cnccn1)c1cccs1
Concentration not given here
  inhibition: 20.3% (inactive)
[1]
  inhibition: 10.6%

## CCOC(=O)N1CCN(C(=O)c2ccc(C#CC3(O)CCCCC3)cc2)CC1
Concentration not given here
  inhibition: -17.2% (inactive)
[1]
  inhibition: -5.67%

## CC(C)N=C(NS(=O)(=O)c1ccccc1)c1ccccc1
Concentration not given here
  inhibition: -3.11% (inactive)
[1]
  inhibition: -1.85%

## Cc1nc(NC(=O)c2c(F)c(F)c(F)c(F)c2F)ccc1I
Concentration not given here
  inhibition: 13% (inactive)
[1]
  inhibition: 0.675%

## COc1ccc2[nH]cc(CCNS(=O)(=O)Cc3ccccc3)c2c1
Concentration not given here
  inhibition: 8.63% (inactive)
[1]
  inhibition: 0.04%

## O=C(NC(=S)NCc1ccccc1)C1CC1
Concentration not given here
  inhibition: 12.4% (inactive)
[1]
  inhibition: 5.74%

## CC(NC(=O)c1ccco1)c1ccc(I)cc1 (stereo not drawn)
Concentration not given here
  inhibition: 15.8% (inactive)
[1]
  inhibition: 23.3%

## CSc1cccc(NC(=O)Cn2c(C)c(C=O)c3ccccc32)c1
Concentration not given here
  inhibition: 20.7% (inactive)
[1]
  inhibition: 5.17%

## CC(C)(C)OC(=O)NNC(=O)Nc1ccccc1C(F)(F)F
Concentration not given here
  inhibition: 15.3% (inactive)
[1]
  inhibition: 31.8%

## O=C(O)c1ccc(NC(=O)c2ccc(Cl)cc2)c(NC(=O)c2ccc(Cl)cc2)c1
Concentration not given here
  inhibition: -7.79% (inactive)
[1]
  inhibition: -2.21%

## N#Cc1cc2c(nc1SCC1(O)CCCc3ccccc31)CCCC2 (stereo not drawn)
Concentration not given here
  inhibition: 8.28% (inactive)
[1]
  inhibition: -3.11%

## COc1ccc(-c2csc3ncnc(Oc4cccc5cccnc45)c23)cc1
Concentration not given here
  inhibition: -32.6% (inactive)
[1]
  inhibition: -9.37%

## COc1cccc2cc(C(=O)Nc3scc(-c4ccc(F)cc4)c3C(=O)OC(C)C)c(=O)oc12
Concentration not given here
  inhibition: -22.6% (inactive)
[1]
  inhibition: -8.21%

## O=[N+]([O-])c1cccc(CN2CCC(N3CCCC3)CC2)c1
Concentration not given here
  inhibition: -18.4% (inactive)
[1]
  inhibition: -10.2%

## NC(=O)C1(N2CCCCC2)CCN(C(=O)CSc2nc3ccccc3o2)CC1
Concentration not given here
  inhibition: 4.33% (inactive)
[1]
  inhibition: -1.26%

## CCN(CC#CCCOC(C)=O)c1ccccc1
Concentration not given here
  inhibition: -9.42% (inactive)
[1]
  inhibition: -8.17%

## O=C(NC(=S)Nc1ccc(Cl)cc1C(F)(F)F)c1ccccc1I
Concentration not given here
  inhibition: -7.41% (inactive)
[1]
  inhibition: -8.11%

## COc1cc(C=O)ccc1OC(=O)c1nsc(Cl)c1Cl
Concentration not given here
  inhibition: 2.31% (inactive)
[1]
  inhibition: 2.66%

## O=C(NCCSc1ccc(Cl)cc1)Nc1ccccc1
Concentration not given here
  inhibition: 52.1% (inactive)
[1]
  inhibition: 14.4%

## Cc1ccc(F)c(NC(=O)CN2C(=O)CSc3ccccc32)c1
Concentration not given here
  inhibition: 16.3% (inactive)
[1]
  inhibition: 13.8%

## CCCCCOc1ccc(NC(=O)C(=O)NCCN2CCOCC2)cc1
Concentration not given here
  inhibition: -4.07% (inactive)
[1]
  inhibition: -7.64%

## COc1ccc(C(=O)N(Cc2ccc(C)o2)C2CCS(=O)(=O)C2)cc1Cl (stereo not drawn)
Concentration not given here
  inhibition: 1.9% (inactive)
[1]
  inhibition: 1.08%

## Cc1nnc(SCC(=O)Nc2ccc(Cl)cn2)s1
Concentration not given here
  inhibition: -2.25% (inactive)
[1]
  inhibition: -0.63%

## Cc1ccc(S(=O)(=O)Nc2ccc(C(=O)Nc3nccs3)cc2)cc1
Concentration not given here
  inhibition: 4.81% (inactive)
[1]
  inhibition: -2.49%

## Cn1cnnc1SCC(=O)Nc1ccccn1
Concentration not given here
  inhibition: 9.88% (inactive)
[1]
  inhibition: 31.7%

## Clc1ccc(Cc2nc(-c3cccnc3)no2)cc1
Concentration not given here
  inhibition: 5.04% (inactive)
[1]
  inhibition: 0.075%

## CCOc1cc2c(cc1OCC)C(c1ccc(OC)c(OC)c1)N(c1ccc(C(=O)O)cc1)C(=O)C2 (stereo not drawn)
Concentration not given here
  inhibition: -8.01% (inactive)
[1]
  inhibition: -1.54%

## COc1ccc(Br)cc1CNCc1cccs1
Concentration not given here
  inhibition: 84.4% (inactive)
[1]
  inhibition: 24.4%

## C=CCn1c2ccccc2c2nnc(SCC(=O)Nc3cc(C)on3)nc21
Concentration not given here
  inhibition: -1.67% (inactive)
[1]
  inhibition: -8.05%

## CC1=C(C(=O)Nc2nc3ccccc3s2)C(c2ccc(F)cc2)C2=C(CCCC2=O)N1 (stereo not drawn)
Concentration not given here
  inhibition: -5.34% (inactive)
[1]
  inhibition: 0.795%

## CC(C)(NO)C(=O)c1ccc(Cl)cc1
Concentration not given here
  inhibition: 1.66% (inactive)
[1]
  inhibition: -5.03%

## CC12CCC(C(=O)NCc3ccccc3Cl)(CC1=O)C2(C)C (stereo not drawn)
Concentration not given here
  inhibition: 7.42% (inactive)
[1]
  inhibition: -6.53%

## Cc1cc(NC(=O)COc2cc(C)c(Cl)c(C)c2)no1
Concentration not given here
  inhibition: 3.92% (inactive)
[1]
  inhibition: -7.52%

## CCOc1ccc2ccccc2c1C(=O)NCc1cccs1
Concentration not given here
  inhibition: 17.9% (inactive)
[1]
  inhibition: 2.9%

## O=C(CC1(c2ccc(Cl)cc2)C(=O)c2ccccc2C1=O)N1CCCCC1
Concentration not given here
  inhibition: 16% (inactive)
[1]
  inhibition: -0.9%

## Cc1occc1C(=O)Nc1cc(=O)n(C)c(=O)n1C
Concentration not given here
  inhibition: 3.62% (inactive)
[1]
  inhibition: -1.31%

## Cc1c(C(=O)c2ccccc2)c(=O)n(C)c(=O)n1C
Concentration not given here
  inhibition: -8.62% (inactive)
[1]
  inhibition: 1.24%

## COc1ccc(OC)c(NC(=O)Cn2c(C)ccc2C)c1
Concentration not given here
  inhibition: 5.31% (inactive)
[1]
  inhibition: 2.44%

## CC12CCC(C(=O)Nc3ccc(SC(F)F)cc3)(CC1=O)C2(C)C (stereo not drawn)
Concentration not given here
  inhibition: 7.67% (inactive)
[1]
  inhibition: 34.3%

## S=C(NCc1ccc(Cl)cc1)N1CCC2(CC1)OCCO2
Concentration not given here
  inhibition: -10.1% (inactive)
[1]
  inhibition: -3.96%

## OCCNC(=S)NC1CCCCC1
Concentration not given here
  inhibition: -10.2% (inactive)
[1]
  inhibition: -4.3%

## OCCNC/C=C/c1c(F)c(F)c(F)c(F)c1F
Concentration not given here
  inhibition: 8.12% (inactive)
[1]
  inhibition: 1.91%

## O=C(c1ccc(Sc2nnc(Cc3ccccc3)n2-c2ccccc2)c([N+](=O)[O-])c1)N1CCCC1
Concentration not given here
  inhibition: -6.85% (inactive)
[1]
  inhibition: 7.99%

## COc1ccc(NC(=S)Nc2ccccc2OC(F)F)cc1OC
Concentration not given here
  inhibition: -38% (inactive)
[1]
  inhibition: -5%
